Records with an inconclusive call do not appear. Active and inactive are the calls of the source. The call rests on the fitted dose curve; in most records, active means well fitted inhibition curve with a large enough effect in the repeat runs; inconclusive means weak or mixed curves; inactive means no such curve, though single readings can be large or run the other way.
On the % scale 0 is the no-effect control and ±100 the full control effect; potency means the concentration at half of the fitted maximal effect.

The nature of the assay: qHTS assay to identify small molecule antagonists of the thyroid receptor (TR) signaling pathway (AID 743065). Further: nearly all actives have a fitted effect of over 55% in size. The following applies: GH3.TRE-Luc, T3-stimulated luciferase inhibition, 23.5 h; series mostly up to 70.3 µM; activity, negative = inhibition: at the top concentration. The essentials:
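GH3.TRE-Luc rat pituitary cells (two TREs driving luciferase) were dosed with compound, then stimulated with 1 nM T3 (final) for 23.5 h at 37 C. ONE-Glo luminescence was the read-out, with CellTiter-Fluor fluorescence as the cytotoxicity counter-screen.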
On the technique in general: Quantitative high-throughput screening tests each substance at several concentrations.
For the compound `CN[C@@]1(c2ccccc2Cl)CCCCC1=O`, the “activity, negative = inhibition” value is 0.159% (inactive).

For the compound `CCNC1(c2cccs2)CCCCC1=O` (stereo unspecified), the “activity, negative = inhibition” value is -0.0036% [at 32.5 µM] (inactive).

Regarding `CNC(C)CC1CCCCC1` (stereo unspecified), the “activity, negative = inhibition” value was 2.49% (inactive).

On to `CCC1(c2ccccc2)C(=O)NC(=O)N(C)C1=O` (stereo unspecified), for which the “activity, negative = inhibition” value was -0.375% (inactive).

For the compound `COc1cc([C@@H]2c3cc4c(cc3[C@@H](O)[C@H]3COC(=O)[C@H]23)OCO4)cc(OC)c1O`, the Potency was 0.266 µM (active).

In the case of `CNC(C)Cc1ccccc1` (stereo unspecified), the “activity, negative = inhibition” value was -0.406% (inactive).

As to `CN[C@@H](C)Cc1ccccc1`, the “activity, negative = inhibition” value was -0.364% (inactive).

Regarding `CCCCNC(C)(C)[P+](=O)O`, the “activity, negative = inhibition” value is 6.39% (inactive).

`O=C1C[C@@H]2OCC=C3CN4CC[C@]56c7ccccc7N1[C@H]5[C@H]2[C@H]3C[C@H]46` (tested in a mixture with another compound): the Potency result was “inactive”.

`O=c1ccc2cc(O[C@@H]3O[C@H](CO)[C@@H](O)[C@H](O)[C@H]3O)c(O)cc2o1`: the “activity, negative = inhibition” value is 4.65% [at 32.5 µM] (inactive).

With `C/C=C(\CC)C(=O)NC(N)=O`, the “activity, negative = inhibition” value is 1.35% (inactive).

As to `Cc1nnc2n1-c1ccc(Cl)cc1C(c1ccccc1)=NC2`, the Potency was 26.6 µM (active).

Take `CCCSc1cc(OC)c(CCN)cc1OC`: the Potency was 32.5 µM (active).

Turning to `O=C(O)CCCO`, the “activity, negative = inhibition” value is -3.96% [at 95 µM] (inactive).

As to `Oc1ccc2c3c1O[C@H]1[C@@H](O)C=C[C@H]4[C@H](C2)NCC[C@@]341`, the “activity, negative = inhibition” value was 13.2% (inactive).

On to `O=P1(N(CCCl)CCCl)NC(OO)CCO1` (stereo unspecified), for which the “activity, negative = inhibition” value is 8.08% (inactive).

As to `COC(=O)[C@H]1[C@@H](OC(=O)c2ccccc2)C[C@@H]2CC[C@H]1N2C`, the “activity, negative = inhibition” value was -21.2% (inactive).

As for `C=C[C@H]1CN2CC[C@H]1C[C@H]2[C@H](OC(=O)OCC)c1ccnc2ccc(OC)cc12`, the “activity, negative = inhibition” value is 16.4% (inactive).

For `CCc1cc(OC)c(C[C@@H](C)N)cc1OC`, the Potency was 56.7 µM (active).

As to `CC(C)[C@H]1C(=O)N2CCC[C@H]2[C@]2(O)O[C@](NC(=O)[C@@H]3C[C@@H]4c5cccc6[nH]cc(c56)C[C@H]4N(C)C3)(C(C)C)C(=O)N12`, the Potency is 29.8 µM (active).

As to `C[C@]12CC[C@H]3[C@@H](CCC4=C(Cl)C(=O)CC[C@@]43C)[C@@H]1CC[C@@H]2O`, the Potency is 13.3 µM (active).

Regarding `C[C@@H]1[C@@H]2Cc3ccc(O)cc3[C@@]1(C)CCN2CC1CC1`, the “activity, negative = inhibition” value was -9.53% (inactive).

Regarding `C[C@@H]1[C@H]2Cc3ccc(O)cc3[C@]1(C)CCN2C`, the Potency was 50.2 µM (active).

Turning to `CC(C)C[C@H]1C(=O)N2CCC[C@H]2[C@]2(O)O[C@](NC(=O)[C@@H]3C[C@@H]4c5cccc6[nH]cc(c56)C[C@H]4N(C)C3)(C(C)C)C(=O)N12`, the Potency was 29.8 µM (active).

`[H+].[H+].[Hg+2].[O-]B([O-])[O-].[c-]1ccccc1`: the Potency was 0.596 µM (active).

As for `C=CCC1([C@@H](C)CCC)C(=O)NC(=O)NC1=O`, the “activity, negative = inhibition” value is -10.3% (inactive).

For `CC[C@H]1[C@@H]2C[C@H]3[C@@H]4N(C)c5ccccc5[C@]45C[C@@H](C2[C@H]5O)N3[C@@H]1O` (stereo partly specified), the “activity, negative = inhibition” value is -13.4% [at 32.5 µM] (inactive).

`CC(N)Cc1ccc2c(c1)OCO2` (stereo unspecified): the “activity, negative = inhibition” value is 10.5% (inactive).

For the compound `CN1c2ccccc2C(NCCCCCCC(=O)O)c2ccc(Cl)cc2S1(=O)=O` (stereo unspecified), the “activity, negative = inhibition” value is -5.74% (inactive).

For `CN[C@]1(c2ccccc2Cl)CCCCC1=O`, the “activity, negative = inhibition” value was 0.671% (inactive).

On to `CC(=O)[C@@]1(O)CC[C@H]2[C@@H]3CCC4=CC(=O)CC[C@]4(C)C3(F)[C@@H](O)C[C@@]21C` (stereo partly specified), for which the “activity, negative = inhibition” value was -0.0942% (inactive).
